The record followed here is article PMC4552634, “A New Set of Chemical Starting Points with Plasmodium falciparum Transmission-Blocking Potential for Antimalarial Drug Discovery” (PLoS ONE, 2015).

Screen size: about 13,000 compounds; about 3,200 (25%) showed an effect of 50% or more. The list shows a part of the results.

The test system of the experiment is P. falciparum stage V gametocytes. Also on record: BacTiter-Glo ATP luminescence viability of purified stage V gametocytes in 384-well plates, per cent inhibition versus DMSO. To be noted: 48 h, 5 µM; inhibitor.
Regarding `CN(C)CCN(C)C(=O)c1cc(-c2ccncc2)c(-c2ccc(Cl)c(O)c2)o1` [TCMDC-141393], the “% Inhibition” value is -25.23%. The figure for `COCCCNC(=O)c1ccc(O)c(-c2cc(Cl)cc(Cl)c2)c1` [TCMDC-140158] is -17.86%.

In the case of `COc1cc(C(=O)Nc2cccc(-c3cn4ccc(C)cc4n3)c2)cc(OC)c1OC` [TCMDC-125384], the “% Inhibition” value was 26.29%. With `O=C(Nc1cccc(-c2cc(-c3c(Cl)cccc3Cl)no2)c1)c1cncc(-c2cccs2)c1` [TCMDC-136736], the “% Inhibition” value was -10.57%. Regarding `NC1CCN(Cc2cccc(-c3cccc(-c4nc5ccccc5[nH]4)c3)c2)C1` (stereo not shown) [TCMDC-133875], the “% Inhibition” value stood at 72.93%. Regarding `O=C(/C=C/c1ccc(Cl)c(Cl)c1)NCCCCCN1CCC(NC(=O)Nc2ccc(Cl)c(C(F)(F)F)c2)CC1` [TCMDC-135730], the “% Inhibition” value is 1.176%.

Take `Cn1c(Nc2cc(C(C)(C)C)on2)nc2cc(Nc3ccnc(Nc4ccc(CS(C)(=O)=O)cc4)n3)ccc21` [TCMDC-141890]: the “% Inhibition” value stood at 82.06%. For the molecule `Cn1cnc(CCNC(=O)c2ccc(-c3ccc(-c4nc5cc(C(F)(F)F)ccc5[nH]4)s3)cc2)c1` [TCMDC-132500], the “% Inhibition” value is -12.71%. Regarding `Nc1nc(N)c2c(Cc3ccccc3)cccc2n1` [TCMDC-137764], the “% Inhibition” value is reported as -5.935%. Consider `CCN(CCCN1CCCCC1)c1cc(C)nc(Nc2cccc3c2CCCC3)n1` [TCMDC-132431], for which the “% Inhibition” value was 65.25%.

As to `CCCCN(CCCC)CCCCNc1c2ccccc2nc2ccccc12` [TCMDC-137461], the “% Inhibition” value was determined as 102%.

Regarding `C#CC(C)(CO)N1CCCC1` (stereo not shown) [TCMDC-131372], the “% Inhibition” value is -4.555%. Turning to `Cc1cc(N[C@@H](Cc2ccccc2)C(=O)NCCCOC(C)C)nc(NCC2CCCCC2)n1` [TCMDC-134931], the “% Inhibition” value is 30.55%. The figure for `CN(c1cc(NC(=O)c2ccc(F)cc2)ccn1)C1CCN(Cc2cccc(C#N)c2)CC1` [TCMDC-134975] is 15.95%. The figure for `CCN(CC)S(=O)(=O)c1cc(-c2ccc(=O)n(CC(=O)c3ccc(C)cc3)n2)ccc1C` [TCMDC-124707] is -20.12%; for `COc1cc2nc(NCC3CCCCC3)nc(NCc3ccccc3)c2cc1OC` [TCMDC-132014] it is 59.54%; for `CN1CCCC1CCNCc1cccc(-c2cnc(N3CCCC(C)(C)C3)nc2)c1` (stereo not shown) [TCMDC-133144] it is 90.28%. The figure for `Cc1cc(N[C@@H](CC(C)C)C(=O)NCc2cccc(F)c2)nc(Nc2ccccc2)n1` [TCMDC-134737] is -10.43%; for `Cc1ccc(C(=O)Nc2ccc(Cl)c(N3CCN(CCc4ccccc4)CC3)c2)cc1` [TCMDC-133536] it is -30.75%.

Turning to `COC(=O)c1cccc(NC(=O)NC2CCN(c3ccnc(Nc4ccc(F)cc4)n3)C2)c1` (stereo not shown) [TCMDC-133606], the “% Inhibition” value is given as -36.49%. Turning to `CCCNCc1ccc(-c2ccc(CN(CCOC)C(=O)[C@H]3CCCO3)cc2)nc1` [TCMDC-141530], the “% Inhibition” value was 80.98%. Consider `Cc1cc(C(=O)NC2CCN(Cc3ccccc3)CC2)ccc1-c1nc2ccc(C(F)(F)F)cc2[nH]1` [TCMDC-140120], for which the “% Inhibition” value amounted to -4.747%. With `Cc1cccc(Cl)c1S(=O)(=O)N1CCCCC(c2ccc(C(F)(F)F)cc2)=N1` [TCMDC-134535], the “% Inhibition” value is 25.02%. Consider `CCCN(CCC)C(=O)c1cc(C(=O)N[C@@H](Cc2ccccc2)[C@H](O)CNC(C)(C)c2cccc(OC)c2)cc(N2CCCCS2(=O)=O)c1` [TCMDC-134674], for which the “% Inhibition” value came to 75.74%.

With `Cc1cc(Cl)ccc1NC(=O)Nc1ccc2nccc(N3CCN(C)CC3)c2c1` [TCMDC-139357], the “% Inhibition” value was determined as 8.372%.

On to `CCOC(=O)c1ccc2nc(-c3ccc(C(=O)NC4CCN(Cc5ccccc5)CC4)s3)[nH]c2c1` [TCMDC-140575], for which the “% Inhibition” value is -23.22%. The figure for `Cc1c(CNCCN2CCCCC2)c(C(=O)O)c(C)n1Cc1ccc(Cl)cc1` [TCMDC-125269] is 31.51%; for `O=C(NC1CCC(N2CCC(c3nc4ccccc4s3)CC2)CC1)c1cc2ccccc2[nH]1` (stereo not shown) [TCMDC-132780] it is -77.63%.

As for `COc1ccc2nccc([C@@H](O)CN3CCC(NC[C@H](Cc4ccccc4)NC(=O)OC(C)(C)C)CC3)c2c1` [TCMDC-140729], the “% Inhibition” value is 28.25%. The figure for `CS(=O)(=O)NCCCNCc1cccc(-c2cccc(-c3nc4ccc(F)cc4[nH]3)c2)c1` [TCMDC-133075] is -24.93%. The same measure for `Cc1[nH]c(C)c(-c2ccc(Br)cc2)c(=O)c1Cl` [TCMDC-135043]: 62.53%. Consider `Oc1cccc2ccc(Nc3ccccn3)nc12` [TCMDC-125567], for which the “% Inhibition” value amounted to 43.59%. `O=C(Nc1ccccc1N1CCOCC1)c1ncoc1-c1ccccc1C(F)(F)F` [TCMDC-123538]: the “% Inhibition” value is on record as -21.73%. The same measure for `O=C(Nc1cccc(CN2CCCN(Cc3cccc(O)c3)CC2)c1)c1cc2ccccc2s1` [TCMDC-141875]: -26.68%. Regarding `CCCCCC1c2[nH]c3ccccc3c2CCN1C(=O)OCc1ccccc1` (stereo not drawn) [TCMDC-134554], the “% Inhibition” value is listed as -7.791%. As to `Cc1cccc2nc(-c3ccc(-c4cccc(NC(=O)c5cncn5C)c4)s3)[nH]c12` [TCMDC-137068], the “% Inhibition” value is on record as 78.66%. For the molecule `Cc1cc(C)cc(OCC(O)CN(Cc2cc(Cl)cc(Cl)c2)C(=O)Nc2ccccc2Cl)c1` (stereo not drawn) [TCMDC-141476], the “% Inhibition” value came out at 13.96%. The same measure for `CN1CCC(C(=O)Nc2cccc(-c3cccc(-c4nc5ccc(F)cc5[nH]4)c3)c2)CC1` [TCMDC-132181]: 91.35%; for `CN(C)c1ccc(CN2CCC(NC(=O)c3ccc(-c4ccc(N(C)C)cc4)s3)CC2)cc1` [TCMDC-134331]: 56.81%. The same measure for `CN(C)CCCNCc1ccc(-c2ccc(C(F)(F)F)cc2)cc1` [TCMDC-140011]: 92.27%.

What is called % Inhibition is the drop in the measured response relative to a control, in per cent.
